Laboratory results: PubChem BioAssay AID488969 (Vanderbilt High Throughput Screening Facility, 2010)
In all, about 110,000 compounds were measured (“z-score”: median about -0.1, highest 2% from about 2 on). What follows is part of a selection rich in the highest values, with near analogues and random picks from the rest. Activity calls are given as the source filed them.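 Rule for the calls: active = z-score in the third read window above 3 or below -3; inactive = the rest.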

These compounds were tested against Metabotropic glutamate receptor 8 (Rattus norvegicus) (UniProt P70579) (assay: mGluR8 Gi/Go-coupled signaling modulation – cell-based, rat, thallium flux, HTS, primary screen (AID 488969)). Conditions: HEK293 rat mGluR8, GIRK (G protein-gated inwardly rectifying potassium channel) thallium flux, FluoZin2; at 10 µM; stronger effect = higher value; submaximal glutamate (EC20) added with thallium.
Metabotropic glutamate receptor 8 (Rattus norvegicus), sequence (P70579 whole entry, looked up): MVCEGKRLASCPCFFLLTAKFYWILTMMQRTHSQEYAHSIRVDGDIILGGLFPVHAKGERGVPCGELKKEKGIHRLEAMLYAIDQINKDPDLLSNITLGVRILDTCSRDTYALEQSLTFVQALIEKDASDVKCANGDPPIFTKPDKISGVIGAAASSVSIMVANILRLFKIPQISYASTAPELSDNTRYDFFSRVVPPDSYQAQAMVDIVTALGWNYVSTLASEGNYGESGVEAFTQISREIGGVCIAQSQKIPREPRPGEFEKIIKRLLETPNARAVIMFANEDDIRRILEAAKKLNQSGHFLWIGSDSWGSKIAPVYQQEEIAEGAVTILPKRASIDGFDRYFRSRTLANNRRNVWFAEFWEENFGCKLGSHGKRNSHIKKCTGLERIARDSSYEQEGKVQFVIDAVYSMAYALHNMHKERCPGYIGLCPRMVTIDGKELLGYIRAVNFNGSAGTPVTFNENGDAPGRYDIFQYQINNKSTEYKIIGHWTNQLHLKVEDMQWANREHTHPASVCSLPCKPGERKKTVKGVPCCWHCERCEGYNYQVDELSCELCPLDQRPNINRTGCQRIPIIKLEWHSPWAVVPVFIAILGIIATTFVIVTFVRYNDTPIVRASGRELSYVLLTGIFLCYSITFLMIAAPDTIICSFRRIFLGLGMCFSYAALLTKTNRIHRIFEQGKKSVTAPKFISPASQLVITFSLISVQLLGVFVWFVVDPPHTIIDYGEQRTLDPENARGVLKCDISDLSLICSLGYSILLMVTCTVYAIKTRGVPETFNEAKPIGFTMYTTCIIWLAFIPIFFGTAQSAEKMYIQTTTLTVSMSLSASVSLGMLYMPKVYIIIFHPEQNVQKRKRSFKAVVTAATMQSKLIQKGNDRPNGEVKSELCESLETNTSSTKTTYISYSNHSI

| Structure (SMILES) | z-score |
| --- | --- |
| CCn1c(SCC(=O)N2CCC(C(N)=O)(N3CCCCC3)CC2)nc2ccccc2c1=O | -1.2 |
| COc1cc(C)nc(OCCNS(=O)(=O)c2cc(C)ccc2C)n1 | 0.217 |
| CC(C)OC(=O)CSc1nnc(SCc2cccc3ccccc23)s1 | -0.157 |
| COc1ccc(N2CCN(CC(=O)Nc3ccc(-n4cnnn4)cc3)CC2)cc1 | 1.05 |
| CCNC(=S)N/N=C1\C(=O)c2cccc3cccc1c23 | 12.9 (active) |
| O=C(Nc1cccc(F)c1)C1CCN(C(=O)c2ccccc2Cl)CC1 | -0.486 |
| C/C=C/Cn1c(Br)nc2c1c(=O)n(C)c(=O)n2C | 1.47 |
| COc1ccccc1C(=O)NC(=S)Nc1ccc(NC(=O)c2cccs2)cc1 | 0.853 |
| CN(C1CCCCC1)S(=O)(=O)c1ccc(NC(=S)NC(=O)c2cccs2)cc1 | 2.93 |
| Clc1ccc(-n2ncc3c(NCc4ccc5c(c4)OCO5)ncnc32)cc1 | -0.426 |
| Cc1ccc(C(=O)COC(=O)c2n[nH]c(=O)c3ccccc23)cc1 | -0.454 |
| CC(=C/C(=O)O)/C=C/c1cccs1 | -0.429 |
| COc1ccccc1N1CCN(S(=O)(=O)c2ccccc2F)CC1 | -0.52 |
| O=C1c2ccccc2C(=O)N1CNc1ccccc1 | 0.141 |
| CCOC(=O)CCc1c(C)c2ccc(OCC(=O)N(CC)CC)c(C)c2oc1=O | -0.0102 |
| COc1ccc(/C=C2\SC(=O)NC2=S)cc1OC | 2.05 |
| CCCCn1c(SCC(=O)N2CCOCC2)nnc1-c1ccoc1C | 1.9 |
| Cc1nc(N2CCOCC2)c(C#N)c2c1COC(C)(C)C2 | -0.387 |
| CC(C)OC(=O)c1cc2c(ccn2C)n1CC(=O)N(Cc1ccccc1)c1ccc(F)cc1 | -0.00352 |
| O=C(Nc1cccc(O)c1)c1cc(-c2ccco2)on1 | -0.103 |
| CCCn1c(CCNC(=O)c2cccs2)nc2ccccc21 | -0.594 |
| COc1ccc(-c2nnc(SCc3nnc(-c4ccc(Cl)cc4)o3)n2-c2ccccc2)cc1 | -1.79 |
| c1ccc(COc2ccc(OCCCNC3CCCC3)cc2)cc1 | 2.46 |
| CCOC(=O)/C(=C/c1ccc(Cl)cc1)NC(=O)c1ccco1 | -0.468 |
| O=C(Nc1nnc(-c2ccc(Cl)cc2)o1)C1=COCCO1 | 2.01 |
| O=C(Nc1nccs1)c1ccc2nccnc2c1 | 0.133 |
| COc1cc(/C=C2\SC(=S)NC2=O)ccc1OS(=O)(=O)c1ccccc1 | 15.1 (active) |

| Structure (SMILES) | z-score |
| --- | --- |
| Cc1ccc(Cn2nnc3c(=O)[nH]c(C4CCN(C(=O)c5cccs5)CC4)nc32)cc1 | -0.73 |
| Nc1ncnc(Nc2ccc(F)cc2)n1 | 0.0495 |
| CCCSc1nnc(-c2c[nH]c3ccccc23)n1C | 0.341 |
| CC1CCCC(NC(=S)NC(=O)c2cncc(Br)c2)C1C (stereo not given) | 6.76 (active) |
| CCCCOC(=O)Nc1ccc(C(N)=O)cc1 | 0.507 |
| O=C(CCNC(=O)c1ccccc1Cl)Nc1cccc(C(F)(F)F)c1 | -0.204 |
| CC(C)C(NS(=O)(=O)c1cccc2nsnc12)C(=O)NCc1ccc2c(c1)OCO2 (stereo not given) | -0.269 |
| CN(C(=O)c1ccncc1)c1nnc(-c2cnccn2)s1 | -0.251 |
| CN(Cc1ccccc1)C(=S)NC(=O)c1ccc(-c2ccccc2)cc1 | 4.13 (active) |
| COc1cccc(C(=O)OCC(=O)Nc2cc(C)c(C)cc2[N+](=O)[O-])c1 | -0.131 |
| O=C(NC1(C(F)(F)F)NC(=O)N(C2CCCC2)C1=O)C1CC1 (stereo not given) | -0.129 |
| CCN(CC)C(=O)c1sc(NC(=O)c2ccc(C)c([N+](=O)[O-])c2)c(C#N)c1C | 0.0677 |
| Cc1cc(NCCN2CCOCC2)n2nc(C)c(-c3ccc(Cl)cc3)c2n1 | -0.362 |
| Cc1ccc(-n2c(=S)[nH]c3sc4c(c3c2=O)CCc2ccccc2-4)cc1 | 2.33 |
| COc1cccc(-c2cc(C(=O)Nc3cnn(Cc4ccccc4C)c3)no2)c1 | 0.0739 |
| CC1CCCC(C)N1C(=O)CSc1nnc(COc2ccccc2)n1-c1ccccc1 (stereo not given) | -0.853 |
| O=[N+]([O-])c1ccc(/C=N/NC(=S)Nc2ccccc2C(F)(F)F)o1 | 1.06 |
| CN(C)CCCNc1ncnc2c1cnn2-c1ccccc1 | 0.0262 |
| COc1cccc2cc(C(=O)n3ccc(C)n3)c(=O)oc12 | -1.33 |
| CCOc1cc2[nH]c(=S)n(CCN3CCC(C)CC3)c(=O)c2cc1OCC | 0.809 |
| N#CCCN(C(=O)CSc1nc(-c2ccccc2)cn1N)c1ccc(F)cc1 | -0.2 |
| O=S(=O)(Cc1ccccc1Cl)CC(O)COc1ccccc1Cl (stereo not given) | -0.273 |
| CCOC(=O)N1CCC(N(C(=O)Nc2ccc(Cl)c(Cl)c2)C(C)CC)CC1 (stereo not given) | -0.099 |
| COc1ccc(NC(=O)C(=O)N/N=C/c2cc(C)n(-c3cccc(Cl)c3Cl)c2C)c(OC)c1 | -0.134 |
| Cc1cccc(-n2c(O)c(C=NCc3ccccn3)c3ccccc3c2=O)c1 | -0.159 |
| CCc1ccc2c(c1)C1(NN=C(c3cccc4ccccc34)S1)C(=O)N2 (stereo not given) | 4.02 (active) |
| COc1cc(-c2nnc(CSc3nc4ccccc4s3)o2)cc(OC)c1OC | -3.36 (active) |

| Structure (SMILES) | z-score |
| --- | --- |
| CN(C)CC(O)COc1ccc(-c2ccc(C#N)cc2)cc1 (stereo not given) | 2.48 |
| O=C(NC(=S)N1CCOCC1)C12CC3CCC(CC(C3)C1)C2 | 0.454 |
| CC(C)NC(=O)C1CCN(C(=O)C(C(=O)c2ccccc2)n2cc(Cl)ccc2=O)CC1 (stereo not given) | 0.609 |
| CCC(=O)NC(=S)Nc1ccc(Cl)cn1 | 0.168 |
| CCc1c(C)nc(SCC(=O)N2CCc3ccccc32)[nH]c1=O | 4.54 (active) |
| COC(=O)c1nnn(CC(=O)Nc2cccc(Cl)c2C)c1C(=O)OC | -0.193 |
| Oc1[nH]c2ccccc2c1N=Nc1ccccc1F | 0.0754 |
| COC(=O)c1cc(O)c(OCc2ccccc2)c(O)c1 | -0.276 |
| COc1cccc(OC)c1NC(=O)CN1CCC(NC(=O)c2cccc(F)c2)CC1 | -0.0108 |
| COc1ccc(Nc2nc(C)cc(C)c2C#N)cc1OC | 6.74 (active) |
| CCSc1nnc(NC(=O)c2cc(C)nc3ccccc23)s1 | 0.31 |
| S=C(NN=C(C1CC1)C1CC1)Nc1ccccc1 | 4.43 (active) |
| CSc1nnc(-c2ccccc2Cl)o1 | -0.168 |
| O=C1C(C=NCc2ccccn2)=C(O)c2ccccc21 | -0.00613 |
| CCc1c(C)n([O-])c2c([n+]1=O)CCC2 | 0.305 |
| COc1ccc2nc(N=Nc3ccc(O)c4ccccc34)sc2c1 | 5.85 (active) |
| O=C(Nc1nc2ccc(Cl)cc2s1)c1ccc(Br)o1 | 6.8 (active) |
| CCN(CC)c1ccc(C(=O)NC(=S)N2CCN(Cc3ccc4c(c3)OCO4)CC2)cc1 | 10 (active) |
| COc1cccc(C(=O)Nc2ccccc2N2CCOCC2)c1 | 0.0601 |
| N#Cc1cc2cc3c(cc2nc1N1CCOCC1)OCO3 | -0.918 |
| O=C(CSc1cccc2cccnc12)OCC(=O)c1ccccc1 | 0.45 |
| Cn1c(O)c(N=NC(=O)CNC(=O)c2ccco2)c2ccccc21 | -0.2 |
| Cc1noc(C)c1S(=O)(=O)N1CCC(C(=O)N(C)Cc2ccccc2)CC1 | -0.182 |
| CCOCCn1c(=NC(=O)c2cc3ccccc3oc2=O)sc2cc(S(N)(=O)=O)ccc21 | -0.105 |
| O=C(Nc1ccc(C(F)(F)F)cc1)c1cc(-c2cccnc2)nc2ccc(Br)cc12 | -0.0141 |
| CNC(=S)N(Cc1ccc(OC)cc1)C1CC(=O)N(c2ccc(C(=O)OC)cc2)C1=O (stereo not given) | -0.228 |
